# In PubChem BioAssay (Tox21):
# Inconclusive results are not listed. Where a call stands in place of a potency, no number is given. Activity calls are given as the source filed them. Unless noted, calls come from the whole dose curve.
# Experiments:
# [1] = qHTS assay to identify small molecule antagonists of the sonic hedgehog signaling (Shh) pathway (AID 1259369); note: nearly all actives have a fitted effect of over 45% in size; note: potency is the fitted concentration of half-maximal effect
# Method in brief: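 Conditioned medium drives Shh signalling in 3T3Gli1-Luc cells; compounds in DMSO co-applied, 24hr at 37 C, then luciferase luminescence.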
# [2] = qHTS assay to identify small molecule agonists of the androgen receptor (AR) signaling pathway in the presence of an antagonist - cell viability counter screen (AID 1259379; active = well fitted curve in the direction sought with a large enough effect in the repeat runs; an effect the other way counts as inactive or inconclusive; note: nearly all actives have a fitted effect of over 25% in size; note: potency is the fitted concentration of half-maximal effect;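 for activity change, negative = cytotoxicity: MDA-kb2 human breast cancer cells carrying an MMTV luciferase reporter; series mostly up to about 92 µM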)
# Method in brief: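 A CellTiter-Fluor read-out measured viability of MDA-kb2 reporter cells (MMTV promoter with AR and GR response elements). Treatment: nilutamide 3.0uM final with compounds at 15 concentrations, 16 hr, 37C, 0% CO2.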
# [3] = qHTS assay to identify small molecule agonists or antagonists of the thyroid stimulating hormone receptor (TSHR) signaling pathway - wild type cell line counter screen (AID 1259384)
# Method in brief: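 Counter screen in untransfected Hek293: compounds (15-point titration, triplicate) plus phosphodiesterase inhibitor Ro20-1724 added after 18 h plating; 30 min RT. Intracellular cAMP via competitive d2/cryptate immunoassay, 1 h incubation.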
# [4] = biological target: Estrogen receptor (Homo sapiens) (UniProt P03372); assay: qHTS assay to identify small molecule agonists of the estrogen receptor alpha (ER-alpha) signaling pathway in the presence of an antagonist (AID 1259383); note: top concentration of the series differs between compounds; nearly all actives have a fitted effect of over 15% in size
# Estrogen receptor (Homo sapiens), sequence (P03372 whole entry, looked up): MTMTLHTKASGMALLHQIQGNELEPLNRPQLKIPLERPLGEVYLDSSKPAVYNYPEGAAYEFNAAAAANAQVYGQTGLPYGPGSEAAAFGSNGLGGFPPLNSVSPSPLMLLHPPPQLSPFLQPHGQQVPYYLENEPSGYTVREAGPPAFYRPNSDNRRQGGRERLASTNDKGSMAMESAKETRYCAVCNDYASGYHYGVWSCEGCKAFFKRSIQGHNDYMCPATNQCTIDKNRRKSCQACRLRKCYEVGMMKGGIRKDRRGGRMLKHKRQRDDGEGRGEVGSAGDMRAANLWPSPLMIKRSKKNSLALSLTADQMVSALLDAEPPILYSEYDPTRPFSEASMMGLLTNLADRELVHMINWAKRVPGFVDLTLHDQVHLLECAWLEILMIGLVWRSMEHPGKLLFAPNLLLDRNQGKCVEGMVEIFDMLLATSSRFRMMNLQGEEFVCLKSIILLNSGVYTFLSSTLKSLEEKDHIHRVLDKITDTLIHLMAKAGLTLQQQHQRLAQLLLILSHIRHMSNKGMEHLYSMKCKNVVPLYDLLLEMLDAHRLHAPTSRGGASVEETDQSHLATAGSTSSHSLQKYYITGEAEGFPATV
# Method in brief: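 Using VM7Luc4E2 cells seeded 24hr before treatment, antagonist ICI-182,780 (10.0nM final) was added, followed by compounds at 15 concentrations. Plates incubated 22hr; ONE-Glo luminescence quantified reporter activity.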
# [5] = biological target: Thyrotropin receptor (Homo sapiens) (UniProt P16473); assay: qHTS assay to identify small molecule antagonists of the thyroid stimulating hormone receptor (TSHR) signaling pathway (AID 1259385); note: nearly all actives have a fitted effect of over 20% in size; note: potency is the fitted concentration of half-maximal effect
# Thyrotropin receptor (Homo sapiens), sequence (P16473 whole entry, looked up): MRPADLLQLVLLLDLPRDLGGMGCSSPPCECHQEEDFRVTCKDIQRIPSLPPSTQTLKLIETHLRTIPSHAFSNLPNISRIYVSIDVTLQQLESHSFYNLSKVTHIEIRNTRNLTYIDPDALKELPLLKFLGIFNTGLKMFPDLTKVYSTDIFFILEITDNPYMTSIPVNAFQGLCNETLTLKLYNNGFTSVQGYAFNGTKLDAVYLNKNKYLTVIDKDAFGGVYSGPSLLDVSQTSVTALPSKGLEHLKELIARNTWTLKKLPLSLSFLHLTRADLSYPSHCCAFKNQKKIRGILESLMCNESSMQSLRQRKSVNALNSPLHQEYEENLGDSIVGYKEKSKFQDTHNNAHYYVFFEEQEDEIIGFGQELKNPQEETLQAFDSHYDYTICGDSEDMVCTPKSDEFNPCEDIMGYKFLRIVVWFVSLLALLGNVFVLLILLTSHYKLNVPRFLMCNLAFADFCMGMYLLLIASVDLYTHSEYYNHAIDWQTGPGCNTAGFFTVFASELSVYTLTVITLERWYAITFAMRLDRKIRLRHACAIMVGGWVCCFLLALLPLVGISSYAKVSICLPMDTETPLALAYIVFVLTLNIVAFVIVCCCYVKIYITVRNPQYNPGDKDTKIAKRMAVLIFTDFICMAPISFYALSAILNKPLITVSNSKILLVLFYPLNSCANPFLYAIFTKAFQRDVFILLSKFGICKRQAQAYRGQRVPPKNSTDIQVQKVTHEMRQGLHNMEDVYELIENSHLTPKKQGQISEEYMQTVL
# Method in brief: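 Antagonist mode: compound-treated TSHR-expressing HEK293 cells were stimulated with 1.5 ng/mL TSH (final) in presence of Ro20-1724 for 30 min at RT. HTRF cAMP detection after 1 h; each compound tested at 15 concentrations, triplicate.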
# [6] = biological target: Estrogen receptor beta (Homo sapiens) (UniProt Q92731); assay: qHTS assay to identify small molecule agonists of the estrogen receptor beta (ER-beta) signaling pathway (AID 1259377; active = well fitted activation curve with a large enough effect in the signal ratio in the repeat runs, not every such curve was filed as active; the % refers to the signal ratio)
# Estrogen receptor beta (Homo sapiens), sequence (Q92731 whole entry, looked up): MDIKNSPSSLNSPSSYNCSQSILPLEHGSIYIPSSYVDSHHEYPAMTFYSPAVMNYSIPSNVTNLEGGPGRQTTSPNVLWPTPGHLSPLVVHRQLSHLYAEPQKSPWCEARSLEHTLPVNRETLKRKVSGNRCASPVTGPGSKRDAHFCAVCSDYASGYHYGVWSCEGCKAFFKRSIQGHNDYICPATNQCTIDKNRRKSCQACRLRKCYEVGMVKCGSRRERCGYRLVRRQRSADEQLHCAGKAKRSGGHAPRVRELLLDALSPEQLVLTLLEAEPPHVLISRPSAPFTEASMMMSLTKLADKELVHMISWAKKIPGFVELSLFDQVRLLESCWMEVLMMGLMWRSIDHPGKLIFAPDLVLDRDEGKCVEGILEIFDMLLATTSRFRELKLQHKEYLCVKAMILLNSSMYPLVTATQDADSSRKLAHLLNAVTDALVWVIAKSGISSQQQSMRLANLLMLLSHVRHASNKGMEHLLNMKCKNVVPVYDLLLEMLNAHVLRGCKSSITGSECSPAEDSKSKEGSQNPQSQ
# Method in brief: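 Measured by fluorescence intensity from a B/G FRET beta-lactamase substrate (2 h, room temperature) in ER-beta-UAS-bla HEK293T cells treated with DMSO-dissolved compounds for 16 hr at 37C and 5% CO2.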
# [7] = biological target: Estrogen receptor beta (Homo sapiens) (UniProt Q92731); assay: qHTS assay to identify small molecule antagonists of the estrogen receptor beta (ER-beta) signaling pathway (AID 1259378; active = well fitted inhibition curve with a large enough effect in the signal ratio in the repeat runs, not every such curve was filed as active; the % refers to the signal ratio)
# Method in brief: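 Antagonist mode: compounds added to beta-lactamase reporter HEK293T ER-beta-UAS cells stimulated with E2 (1nM final), 16 hr at 37C. LiveBLAzer B/G FRET substrate, 2 hours room temperature, fluorescence read-out.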
# [8] = qHTS assay to identify small molecule agonists of the estrogen receptor beta (ER-beta) signaling pathway - cell viability counter screen (AID 1259380; active = well fitted curve in the direction sought with a large enough effect in the repeat runs; an effect the other way counts as inactive or inconclusive; note: nearly all actives have a fitted effect of over 30% in size; note: potency is the fitted concentration of half-maximal effect)
# Method in brief: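 Cells used were ER-beta-UAS-bla HEK293T in medium with 2% charcoal-stripped FBS. They were treated for 16 hr at 37C. Viability came from CellTiter-Glo luminescence.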
# [9] = biological target: Androgen receptor (Homo sapiens) (UniProt P10275); assay: qHTS assay to identify small molecule agonists of the androgen receptor (AR) signaling pathway in the presence of an antagonist (AID 1259381); note: nearly all actives have a fitted effect of over 15% in size
# Androgen receptor (Homo sapiens), sequence (P10275 whole entry, looked up): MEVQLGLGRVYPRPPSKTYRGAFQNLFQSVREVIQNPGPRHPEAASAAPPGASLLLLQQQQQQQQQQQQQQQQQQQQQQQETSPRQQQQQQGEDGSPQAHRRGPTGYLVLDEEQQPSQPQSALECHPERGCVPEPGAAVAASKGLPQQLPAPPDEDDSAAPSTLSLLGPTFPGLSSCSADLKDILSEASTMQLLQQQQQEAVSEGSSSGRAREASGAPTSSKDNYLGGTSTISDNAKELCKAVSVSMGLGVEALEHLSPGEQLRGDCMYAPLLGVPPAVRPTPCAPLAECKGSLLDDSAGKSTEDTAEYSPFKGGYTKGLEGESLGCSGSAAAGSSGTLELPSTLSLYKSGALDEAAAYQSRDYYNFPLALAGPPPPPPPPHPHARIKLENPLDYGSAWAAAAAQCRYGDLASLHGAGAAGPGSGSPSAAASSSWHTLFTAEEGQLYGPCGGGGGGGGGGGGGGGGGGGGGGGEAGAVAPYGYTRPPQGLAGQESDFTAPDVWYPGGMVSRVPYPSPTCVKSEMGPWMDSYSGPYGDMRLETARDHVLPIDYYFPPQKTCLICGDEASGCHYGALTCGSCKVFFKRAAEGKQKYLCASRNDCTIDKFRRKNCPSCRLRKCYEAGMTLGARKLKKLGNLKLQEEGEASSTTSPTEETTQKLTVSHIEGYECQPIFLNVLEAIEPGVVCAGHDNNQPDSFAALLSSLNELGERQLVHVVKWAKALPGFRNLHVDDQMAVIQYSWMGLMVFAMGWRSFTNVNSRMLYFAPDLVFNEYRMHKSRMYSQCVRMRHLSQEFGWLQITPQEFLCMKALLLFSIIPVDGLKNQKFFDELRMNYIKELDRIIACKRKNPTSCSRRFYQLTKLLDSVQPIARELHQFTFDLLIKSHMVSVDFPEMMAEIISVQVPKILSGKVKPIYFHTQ
# Method in brief: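 Using human MDA-kb2 cells with an MMTV promoter–luciferase construct (AR and GR response elements), agonist activity is scored under 3.0uM nilutamide (final) co-treatment; 16hr incubation, 37C, luminescence readout via ONE-Glo.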
# [10] = qHTS assay to identify small molecule antagonists of the estrogen receptor beta (ER-beta) signaling pathway - cell viability counter screen (AID 1259382; active = well fitted curve in the direction sought with a large enough effect in the repeat runs; an effect the other way counts as inactive or inconclusive; note: series mostly up to about 92 µM; nearly all actives have a fitted effect of over 55% in size)
# Method in brief: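 Agonist-stimulated (1nM E2) ER-beta-UAS-bla HEK293T cells are incubated with library compounds for 16 hr at 37C. Cell viability is then assessed in the reporter-assay wells by adding CellTiter-Glo and reading luminescence after 30 min.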
compound,measurement,setting,value
Cc1cccc(C(=O)O)c1O,Potency,[1],inactive
same,Potency,[2],inactive
same,outcome,[3],inactive
CCN(CCN)c1cccc(C)c1,Potency,[1],7.77 µM (active)
same,Potency,[2],inactive
same,Potency,[4],inactive
same,outcome,[3],inactive
same,Potency,[5],inactive
CC(C)Cn1cnc2c(N)nc3ccccc3c21,activation,[6],4.64% [at 19 µM] (inactive)
same,"activity, negative = inhibition",[7],5.3% [at 19 µM] (inactive)
same,"activity change, negative = cytotoxicity",[2],-7.59% [at 19 µM] (inactive)
same,"activity change, negative = cytotoxicity",[8],0.961% [at 19 µM] (inactive)
same,activation,[9],-5.94% [at 19 µM] (inactive)
same,"activity change, negative = cytotoxicity",[10],-2.67% [at 19 µM] (inactive)
same,activation,[4],-0.124% [at 19 µM] (inactive)
same,cAMP activity change,[3],-0.409% [at 18.9 µM] (inactive)
CC1(C)CCC[C@]2(C)[C@H]3CC(=O)O[C@]3(C)CC[C@@H]12,Potency,[1],30.6 µM (active)
same,Potency,[2],inactive
same,Potency,[10],inactive
same,Potency,[4],inactive
same,outcome,[3],inactive
COc1cc(/C=C/c2ccccc2)oc(=O)c1,Potency,[1],inactive
same,Potency,[2],inactive
same,Potency,[10],inactive
same,Potency,[4],inactive
same,outcome,[3],inactive
same,Potency,[5],inactive
CN1CCN(Cc2cc(-c3ccc4[nH]c(=O)oc4c3)co2)[C@@H](c2ccc(F)cc2)C1,Potency,[1],4.16 µM (active)
same,Potency,[10],inactive
same,Potency,[4],inactive
same,outcome,[3],inactive
same,Potency,[5],inactive
O=C(Oc1ccccc1)Oc1ccccc1,Potency,[1],inactive
same,Potency,[2],inactive
same,Potency,[10],inactive
same,Potency,[4],inactive
same,outcome,[3],inactive
CCOc1ccc2ccccc2c1C(=O)N[C@@H]1C(=O)N2[C@@H]1SC(C)(C)[C@@H]2C(=O)O,Potency,[1],inactive
same,Potency,[2],inactive
same,outcome,[9],inactive
same,Potency,[10],inactive
same,Potency,[4],inactive
same,outcome,[3],inactive
same,Potency,[5],inactive
Nc1nc2c(ncn2COCCO)c(=O)[nH]1,Potency,[1],inactive
same,Potency,[2],inactive
same,Potency,[10],inactive
same,Potency,[4],inactive
same,outcome,[3],inactive
same,Potency,[5],inactive
Nc1ccc(C(=O)O)c(O)c1,Potency,[1],inactive
same,Potency,[2],inactive
same,outcome,[9],inactive
same,Potency,[10],inactive
same,outcome,[3],inactive
same,Potency,[5],inactive
O=c1[nH]c2ccccc2n1CCCN1CCN(C(c2ccccc2)c2ccccc2)CC1,Potency,[1],3.35 µM (active)
same,Potency,[8],11.9 µM (active)
same,outcome,[3],inactive
same,Potency,[5],inactive
CCCCCc1ccc(Cl)cc1,Potency,[1],inactive
same,Potency,[2],inactive
same,Potency,[10],inactive
same,Potency,[4],inactive
same,outcome,[3],inactive
same,Potency,[5],inactive
O=C1OC2(c3ccc(O)cc3Oc3cc(O)ccc32)c2ccc(N=C=S)cc21,Potency,[1],inactive
same,Potency,[8],inactive
same,Potency,[10],inactive
same,outcome,[3],inactive
Cc1ccc(O)c(N)c1,Potency,[1],8.64 µM (active)
same,Potency,[2],inactive
same,outcome,[3],inactive
CC1(C)CCC[C@]2(C)[C@H]3CCO[C@]3(C)CC[C@@H]12,Potency,[1],inactive
same,Potency,[2],inactive
same,Potency,[10],inactive
same,outcome,[3],inactive
same,Potency,[5],inactive
O=C(O)c1cc(-c2ccc(F)cc2F)ccc1O,Potency,[1],inactive
same,Potency,[2],inactive
same,Potency,[4],inactive
CCCCCCC1CCCC(=O)O1 (configuration not stated),Potency,[1],inactive
same,Potency,[2],inactive
same,Potency,[10],inactive
same,outcome,[3],inactive
same,Potency,[5],inactive
CCOC(=O)c1ccc(C2CCC(NC[C@H](O)COc3ccc(O)c(NS(C)(=O)=O)c3)CC2)cc1 (some centres not stated),Potency,[1],10 µM (active)
same,Potency,[8],50.2 µM (active)
C=CC(=O)OCCOC(=O)C=C,Potency,[1],inactive
same,outcome,[9],inactive
same,outcome,[3],inactive
same,Potency,[5],inactive
C=CC(=O)Nc1cc2c(Nc3ccc(F)c(Cl)c3)ncnc2cc1OCCCN1CCOCC1,Potency,[1],1.68 µM (active)
same,Potency,[2],0.841 µM (active)
same,outcome,[9],inactive
same,outcome,[3],inactive
same,Potency,[5],26.6 µM (active)
